Experimental findings from PMC8384837, “Expanding the binding specificity for RNA recognition by a PUF domain” are described below.

Experiment in all cases: yeast three-hybrid, YBZ-1, SC-Leu-His + 0.5 mM 3-AT, 4 days
What all share (conditions): tags: N-Gal4 AD-HA kept; label: inside an RPR1-promoter hybrid RNA with tandem MS2 sites; ssRNA

One test deals with PUM1 PUF domain R3-CRR (Homo sapiens, UniProt Q14671 828-1176, Q939R). A digest of the protocol: (§1)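 The interaction score is the log change in how often each variant appears, from input to selection. Frequencies came from PCR-amplified, Illumina-sequenced repeat regions of Pumilio-1 PUF domain libraries grown in strain YBZ-1 (LexA–MS2 coat fusion, HIS3 reporter) alongside matching RNA elements. Input plates were SC-Leu and selection plates were SC-Leu-His + 0.5 mM 3-AT, each for four days, and the log2 calculation used a pseudocount of 1 where a variant was absent.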

The target of the next test is PUM1 PUF domain R3-LHG (Homo sapiens, UniProt Q14671 828-1176, C935L;R936H;Q939G). A digest of the protocol:
as §1

A further test addresses PUM1 PUF domain R7-TSS (Homo sapiens, UniProt Q14671 828-1176, S1079T;N1080S;E1083S). A digest of the protocol: as §1
A further test addresses PUM1 PUF domain R5-GRI (Homo sapiens, UniProt Q14671 828-1176, C1007G;Q1011I). A digest of the protocol:
as §1

A further test deals with PUM1 PUF domain R1-GRK (Homo sapiens, UniProt Q14671 828-1176, S863G;Q867K). The method, boiled down: as §1
In another test the target is PUM1 PUF domain R2-NWW (Homo sapiens, UniProt Q14671 828-1176, Y900W;Q903W). The method, boiled down:
as §1

A further test has as its target PUM1 PUF domain R5-ERK (Homo sapiens, UniProt Q14671 828-1176, C1007E;Q1011K). A digest of the protocol:
as §1

The target of another test is PUM1 PUF domain R3-GPF (Homo sapiens, UniProt Q14671 828-1176, C935G;R936P;Q939F). The method, boiled down:
as §1

Another test concerns the target T1, PUM1 PUF domain R6-QRQ (Homo sapiens, UniProt Q14671 828-1176, N1043Q;Y1044R).
T1 sequence: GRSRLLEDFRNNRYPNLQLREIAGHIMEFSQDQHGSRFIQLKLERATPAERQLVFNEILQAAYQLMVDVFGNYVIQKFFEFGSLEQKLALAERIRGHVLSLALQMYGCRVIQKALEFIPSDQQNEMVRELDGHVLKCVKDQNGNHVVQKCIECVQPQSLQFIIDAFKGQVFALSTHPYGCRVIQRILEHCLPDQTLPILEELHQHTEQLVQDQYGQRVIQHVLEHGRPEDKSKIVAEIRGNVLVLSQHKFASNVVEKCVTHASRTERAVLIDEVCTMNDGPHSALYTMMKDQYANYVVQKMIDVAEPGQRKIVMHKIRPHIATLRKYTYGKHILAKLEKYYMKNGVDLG
The method, boiled down: as §1

The next test concerns the target PUM1 PUF domain R2-PWE (Homo sapiens, UniProt Q14671 828-1176, N899P;Y900W;Q903E). A digest of the protocol:
as §1

For “GGCUAGAACUAGUGGAUCCCCCGGCGCCCGGCGGCUCGAGCCCGGGUAAGUGUAAGUAGUCUGCAUGCCGCCGGGCGCCAUGCCUGCAGGUCGACUCUAGAAAACAUG”, the binding signal in the test with PUM1 PUF domain R3-CRR was 1.17 log2 enrichment (interaction score); in the test with PUM1 PUF domain R3-LHG, 6.02 log2 enrichment (interaction score). In the case of “GGCUAGAACUAGUGGAUCCCCCGGCGCCCGGCGGCUCGAGCCCGGGUAAGUUUAAAUAGUCUGCAUGCCGCCGGGCGCCAUGCCUGCAGGUCGACUCUAGAAAACAUG”, the binding signal in the test with PUM1 PUF domain R7-TSS is 2.55 log2 enrichment (interaction score). Take “GGCUAGAACUAGUGGAUCCCCCGGCGCCCGGCGGCUCGAGCCCGGGUAAGUGUUAAUAGUCUGCAUGCCGCCGGGCGCCAUGCCUGCAGGUCGACUCUAGAAAACAUG”: the binding signal with PUM1 PUF domain R5-GRI was 3.43 log2 enrichment (interaction score). In the case of “GGCUAGAACUAGUGGAUCCCCCGGCGCCCGGCGGCUCGAGCCCGGGUAAGUGUAAAUUGUCUGCAUGCCGCCGGGCGCCAUGCCUGCAGGUCGACUCUAGAAAACAUG”, in the test with PUM1 PUF domain R1-GRK, the binding signal was 3.96 log2 enrichment (interaction score). As to “GGCUAGAACUAGUGGAUCCCCCGGCGCCCGGCGGCUCGAGCCCGGGUAAGUGUAAAUCGUCUGCAUGCCGCCGGGCGCCAUGCCUGCAGGUCGACUCUAGAAAACAUG”, the binding signal with PUM1 PUF domain R1-GRK was 5.64 log2 enrichment (interaction score). Turning to “GGCUAGAACUAGUGGAUCCCCCGGCGCCCGGCGGCUCGAGCCCGGGUAAGUGUAAUUAGUCUGCAUGCCGCCGGGCGCCAUGCCUGCAGGUCGACUCUAGAAAACAUG”, the binding signal was 2.3 log2 enrichment (interaction score) with PUM1 PUF domain R3-CRR and 4.7 log2 enrichment (interaction score) with PUM1 PUF domain R3-LHG.

Take “GGCUAGAACUAGUGGAUCCCCCGGCGCCCGGCGGCUCGAGCCCGGGUAAGUGUAAAUAGUCUGCAUGCCGCCGGGCGCCAUGCCUGCAGGUCGACUCUAGAAAACAUG”: the binding signal with PUM1 PUF domain R2-NWW was 3.94 log2 enrichment (interaction score); with PUM1 PUF domain R3-CRR it was 2.78 log2 enrichment (interaction score); with PUM1 PUF domain R5-ERK it was 4.01 log2 enrichment (interaction score); with PUM1 PUF domain R3-GPF, 5.65 log2 enrichment (interaction score); with PUM1 PUF domain R6-QRQ, 2.52 log2 enrichment (interaction score); in the test with PUM1 PUF domain R5-GRI, 3.04 log2 enrichment (interaction score).

Consider “GGCUAGAACUAGUGGAUCCCCCGGCGCCCGGCGGCUCGAGCCCGGGUAAGUGUAAAGAGUCUGCAUGCCGCCGGGCGCCAUGCCUGCAGGUCGACUCUAGAAAACAUG”, for which the binding signal with PUM1 PUF domain R2-PWE is 4.9 log2 enrichment (interaction score). As for “GGCUAGAACUAGUGGAUCCCCCGGCGCCCGGCGGCUCGAGCCCGGGUAAGUGUGAAUAGUCUGCAUGCCGCCGGGCGCCAUGCCUGCAGGUCGACUCUAGAAAACAUG”, the binding signal in the test with PUM1 PUF domain R5-GRI is 3.52 log2 enrichment (interaction score). Still for that read-out and setting: for “GGCUAGAACUAGUGGAUCCCCCGGCGCCCGGCGGCUCGAGCCCGGGUAAGUGUCAAUAGUCUGCAUGCCGCCGGGCGCCAUGCCUGCAGGUCGACUCUAGAAAACAUG” the value was 1.2 log2 enrichment (interaction score). Consider “GGCUAGAACUAGUGGAUCCCCCGGCGCCCGGCGGCUCGAGCCCGGGUAAGUGUAAAAAGUCUGCAUGCCGCCGGGCGCCAUGCCUGCAGGUCGACUCUAGAAAACAUG”, for which, in the test with PUM1 PUF domain R2-PWE, the binding signal was 2.14 log2 enrichment (interaction score).
